Publication PMC4336329 (PLoS ONE, 2015)
About 14,000 (4.5%) of roughly 310,000 compounds showed an effect of 50% or more. Effects have a minus sign here. Many of the other results were omitted from the sample, so strong results are more common in it than they were.

Each compound was assayed against human ether-à-go-go-related gene (hERG) potassium channel (human, UniProt Q12809) (assay: primary screen, population patch clamp on CHO cells stably expressing hERG; higher = less effect of the substance).
Sequence of human ether-à-go-go-related gene (hERG) potassium channel (Q12809 whole entry, looked up): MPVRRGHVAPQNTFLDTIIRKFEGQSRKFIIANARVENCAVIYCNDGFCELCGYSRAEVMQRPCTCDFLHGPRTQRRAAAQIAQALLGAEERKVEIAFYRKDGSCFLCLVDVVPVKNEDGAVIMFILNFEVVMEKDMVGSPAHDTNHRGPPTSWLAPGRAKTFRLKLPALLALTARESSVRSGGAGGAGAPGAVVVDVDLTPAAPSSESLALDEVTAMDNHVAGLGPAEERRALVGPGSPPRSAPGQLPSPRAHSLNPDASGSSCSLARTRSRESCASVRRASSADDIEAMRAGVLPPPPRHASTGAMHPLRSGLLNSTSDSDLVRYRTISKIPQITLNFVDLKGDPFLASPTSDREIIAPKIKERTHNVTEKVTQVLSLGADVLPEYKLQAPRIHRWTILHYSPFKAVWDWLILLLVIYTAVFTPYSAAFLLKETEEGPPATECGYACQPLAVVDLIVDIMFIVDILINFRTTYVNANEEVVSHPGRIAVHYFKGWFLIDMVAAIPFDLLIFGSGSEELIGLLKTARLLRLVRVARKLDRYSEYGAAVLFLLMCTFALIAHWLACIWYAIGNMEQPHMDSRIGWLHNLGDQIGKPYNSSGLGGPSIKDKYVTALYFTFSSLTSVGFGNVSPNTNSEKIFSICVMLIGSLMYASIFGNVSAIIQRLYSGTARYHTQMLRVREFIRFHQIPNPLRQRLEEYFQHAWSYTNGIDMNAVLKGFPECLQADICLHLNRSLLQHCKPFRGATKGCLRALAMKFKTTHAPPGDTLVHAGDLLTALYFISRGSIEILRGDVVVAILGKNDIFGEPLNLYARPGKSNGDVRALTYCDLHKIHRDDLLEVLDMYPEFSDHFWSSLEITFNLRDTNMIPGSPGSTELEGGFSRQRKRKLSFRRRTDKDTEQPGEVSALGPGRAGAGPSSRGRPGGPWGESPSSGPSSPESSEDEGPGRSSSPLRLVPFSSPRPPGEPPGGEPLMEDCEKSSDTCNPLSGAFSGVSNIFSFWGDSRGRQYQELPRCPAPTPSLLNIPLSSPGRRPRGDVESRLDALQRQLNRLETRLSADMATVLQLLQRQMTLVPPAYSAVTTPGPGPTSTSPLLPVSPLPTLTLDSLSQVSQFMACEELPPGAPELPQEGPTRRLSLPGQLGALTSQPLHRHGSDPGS
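Also: peak tail current of the secondary pulse compared with the same well before compound.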

Row | Compound | hERG current change (%, negative = inhibition) at 10uM
1 | COCCN(Cc1cc2cc3c(cc2nc1Cl)OCO3)C(C)=O | 3.81%
2 | CCC(C)NC(=O)CSc1nc2ccccc2c(=O)n1-c1c(C)n(C)n(-c2ccccc2)c1=O (stereo not drawn) | 1.66%
3 | Cc1ccc(NC2CCCN(C(=O)c3ccccc3N3CCOCC3)C2)cc1C (stereo not drawn) | -0.641%
4 | CCn1c(SCC(=O)NCc2ccc3c(c2)OCO3)nnc1-c1ccco1 | -5.03%
5 | CCC(=O)c1ccc(OCC(=O)Nc2cc(S(=O)(=O)N3CCCCC3)ccc2OC)cc1 | -19.8%
6 | CC(=O)N1CCc2cc(Br)cc(S(=O)(=O)N3CCN(c4ccccn4)CC3)c21 | 10.7%
7 | CCN(c1ccccc1)S(=O)(=O)c1ccc(Cl)c(C(=O)OCC(=O)c2[nH]c(C)c(C(C)=O)c2C)c1 | -22.6%
8 | CCOc1ccc2oc(C(=O)OCC(=O)NC3CCCC3)c(C)c2c1 | 11.1%
9 | Nn1c(SCc2cccc(Cl)c2)nnc1-c1ccncc1 | -2.64%
10 | O=C(CN1C(=O)S/C(=C\c2ccccc2)C1=O)NCCCn1ccnc1 | -23.4%
11 | COc1cccc(C(=O)N2CCN(Cc3cccc(F)c3)CC2)c1.O=C(O)C(=O)O | -7.48%
12 | CCN1C(=O)N[C@@H](c2ccccc2)C(C(=O)OC)=C1C | -1.67%
13 | Cc1noc(C)c1COc1ccccc1C(=O)NCCc1ccc(Cl)cc1 | -20.8%
14 | O=C(Nc1ccccn1)c1ccc(Cl)c(S(=O)(=O)N2CCCCCC2)c1 | -32.7%
15 | O=C(Nc1ccc(Cl)cc1)Nc1cccnc1 | -50.7%
16 | O=C(Nc1cnn(Cc2ccccc2)c1)c1cc2nc(-c3ccco3)cc(C(F)(F)F)n2n1 | 7.2%
17 | Cc1cc(C)c2nc(C)cc(Nc3ccc(C(=O)N4CCOCC4)cc3)c2c1 | -43.8%
18 | CSc1n[nH]c2nc3c(c(=O)n12)C1(CCCCC1)Cc1ccccc1-3 | -13%
19 | C=CCn1cc(CN2CCC(C(=O)Nc3cccc(-c4cccc(Cl)c4)c3)CC2)c(C)n1 | -71.5%
20 | CCOC(=O)C1CCN(Cc2ccc(OC)cc2OC)CC1 | -45.2%
21 | COc1ccccc1NC(=O)CN1CCN(CC(=O)Nc2cc(NC(C)=O)ccc2OC)CC1 | -50.3%
22 | CC1=C(C#N)C(NC(=O)C2CC2)(C(F)(F)F)C(=O)N1 (stereo not drawn) | -2.06%
23 | CCCn1c2ccccc2c2cnn(CC(=O)N(CC)CC)c(=O)c21 | -2.37%

Row | Compound | hERG current change (%, negative = inhibition) at 10uM
24 | O=C(Nc1ccccc1C(=O)N1CCN(CCO)CC1)c1cccc([N+](=O)[O-])c1 | 7%
25 | CCOC(=O)C1CCCN(C2=NC(=O)/C(=C/c3ccc(OC)cc3OC)S2)C1 (stereo not drawn) | -52.6%
26 | CCN(CC)CCC(c1cc(OC)c(OC)c(OC)c1)c1c(OC)cc(OC)c2c(-c3ccccc3)cc(=O)oc12 (stereo not drawn) | -16.8%
27 | O=C(CSc1nc2ccccc2c(=O)n1Cc1ccc(Cl)cc1)NCc1cccs1 | -52.5%
28 | O=C1OCC(CO)(CO)N=C1NNc1ccc(Cl)c(Cl)c1 | 8.16%
29 | OCCC1CN(Cc2cccc3c2OCO3)CCN1C1CCCCC1 (stereo not drawn) | -9.67%
30 | O=C(N/C(=C\c1cccc([N+](=O)[O-])c1)C(=O)N1CCCCC1)c1cccs1 | 7.93%
31 | Cc1cc(Cl)c(S(=O)(=O)NCc2ccncc2)cc1OCC(N)=O | 1.62%
32 | CCOc1ccccc1C1CC(=O)Nc2cc(OC)c(OC)c(OC)c21 (stereo not drawn) | 19.6%
33 | Cc1ccc(OCC(=O)N2CCN(C(=O)c3cccc(F)c3)CC2)cc1 | -13.3%
34 | Cl.OCCNc1nc(N2CCN(Cc3ccccc3)CC2)nc2ccccc12 | -68.3%
35 | CCC(=O)N1CCN(c2nc(C)nc3sc(C)c(C)c23)CC1 | -62%
36 | Cc1cccc(NS(=O)(=O)c2csc(C(N)=O)c2)c1 | 8.92%
37 | NC(=O)[C@@H]1CCCN1Cc1nc(Cc2ccccc2F)no1 | 7.29%
38 | CC1(c2ccccc2)NC(=S)N2C1NC(=S)N2c1ccccc1 (stereo not drawn) | 10.2%
39 | CCOc1cc(S(=O)(=O)N(CC)CC)ccc1Br | -11.8%
40 | CCOc1ccc(C(=O)NC(=S)Nc2ccccc2N2CCC(C)CC2)cc1[N+](=O)[O-] | 5.75%
41 | Cc1cc(C)n2nc(SCc3nnc(SCc4ccccc4Cl)s3)nc2n1 | 9.19%
42 | O=C(CSc1ccc(Cl)cc1)N1CCN(c2c(Cl)cccc2[N+](=O)[O-])CC1 | -17.2%
43 | CCOC(=O)c1cc2c(=O)n3ccccc3nc2n(Cc2ccccc2)c1=N | -74.6%
44 | CCO[C@@H]1OC(C(=O)N2CCN(Cc3ccc4c(c3)OCO4)CC2)=C[C@H](C2CCCCC2)[C@H]1CCCO | -17.8%
45 | Cc1nn(Cc2cccc(C(=O)N3N=C(C(F)F)CC3(O)C(F)F)c2)c(C)c1[N+](=O)[O-] (stereo not drawn) | -19.6%
